Data taken from PubChem BioAssay (NCATS).
Where “and” joins values, the source holds several entries; their conditions need not be identical. Equal entries are not always repeated. Records with an inconclusive call do not appear. Calls of active or inactive are those of the source. Unless noted, calls come from the whole dose curve; as a rule, active = well fitted curve in the direction sought with a large enough effect; inconclusive = small, poorly fitted or top-dose-only effect, or another doubt; inactive = no such curve, though single readings can be large; an effect the other way counts as inactive or inconclusive.

Tests used:
[1] = qHTS assay for small molecule disruptors of the mitochondrial membrane potential - 1 hr assay (AID 651754; calls by dose curve; note: % is set by controls: 0 for no effect and ±100 for the full control effect; nearly all actives have a fitted effect of over 35% in size)
Outline: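 HepG2, 2,000 cells/well, overnight attachment; cpd or DMSO 1 hr, 37C/5% CO2; Mito-MPS dye 30 min, 37C; fluorescence monomer (490/535) and aggregate (540/590).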

[2] = qHTS assay for small molecule disruptors of the mitochondrial membrane potential - 5 hr assay (AID 651755; calls by dose curve; note: % is set by controls: 0 for no effect and ±100 for the full control effect; nearly all actives have a fitted effect of over 40% in size)
Outline: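 HepG2, 2,000 cells/well, overnight attach; cpd or DMSO 5 hr, 37C/5% CO2; Mito-MPS 30 min 37C; fluor 490/535 + 540/590 nm.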

[3] = target: Tumor necrosis factor (Homo sapiens) (UniProt P01375); test: qHTS assay to identify small molecules that stimulate Tumor Necrosis Factor-alpha (TNF-alpha) secretion (AID 651757; active = well fitted curve in the direction sought with a large enough effect in the signal ratio; the % refers to the signal ratio; note: 0% is about no effect)
Chain of Tumor necrosis factor (Homo sapiens) (P01375 whole entry, looked up): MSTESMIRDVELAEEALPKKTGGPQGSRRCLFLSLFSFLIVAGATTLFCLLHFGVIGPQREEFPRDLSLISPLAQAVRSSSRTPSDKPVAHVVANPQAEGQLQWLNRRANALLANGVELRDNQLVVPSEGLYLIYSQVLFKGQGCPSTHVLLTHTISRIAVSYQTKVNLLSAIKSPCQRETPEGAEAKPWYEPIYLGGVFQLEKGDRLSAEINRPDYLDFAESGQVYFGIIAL
Outline: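 Read-out is HTRF, a TR-FRET sandwich of cryptate- and XL665-labeled anti-TNF-alpha antibodies detecting cytokine secreted by THP-1 cells. Cells had been incubated with test compounds at 37 C for 17 hrs beforehand.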

[4] = qHTS assay to identify small molecules that stimulate interleukin-8 (IL-8) secretion (AID 651758; active = well fitted activation curve with a large enough effect in the signal ratio; the % refers to the signal ratio; note: 0% is about no effect)
Outline: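 Secreted IL-8 measured by TR-FRET sandwich (cryptate and XL665 antibodies) from THP-1 cells exposed to compound overnight (16 hrs, 37 C).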

[5] = qHTS assay for environmental chemicals that activate the Aryl hydrocarbon Receptor (AhR) signaling pathway (AID 651777); details: 1A2-DRE human hepatoma cells, luciferase, 24 h; activation: active compounds read high; note: % of control where 0% means no effect; nearly all actives have a fitted effect of over 15% in size
Outline: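 Concentration–response screening used 1,200 1A2-DRE cells per well, 24 hr compound exposure (37 C, 5% CO2), and One-Glo luminescence as the AhR-driven CYP1A2 reporter signal.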

[6] = target: Peroxisome proliferator-activated receptor alpha (Homo sapiens) (UniProt Q07869); test: qHTS assay for small molecule agonists of the peroxisome proliferator-activated receptor alpha (PPARalpha) signaling pathway (AID 651778); details: PathHunter PPARalpha complementation, chemiluminescence, 6 h; active compounds read high; note: % of control where 0% means no effect
Chain of Peroxisome proliferator-activated receptor alpha (Homo sapiens) (Q07869 whole entry, looked up): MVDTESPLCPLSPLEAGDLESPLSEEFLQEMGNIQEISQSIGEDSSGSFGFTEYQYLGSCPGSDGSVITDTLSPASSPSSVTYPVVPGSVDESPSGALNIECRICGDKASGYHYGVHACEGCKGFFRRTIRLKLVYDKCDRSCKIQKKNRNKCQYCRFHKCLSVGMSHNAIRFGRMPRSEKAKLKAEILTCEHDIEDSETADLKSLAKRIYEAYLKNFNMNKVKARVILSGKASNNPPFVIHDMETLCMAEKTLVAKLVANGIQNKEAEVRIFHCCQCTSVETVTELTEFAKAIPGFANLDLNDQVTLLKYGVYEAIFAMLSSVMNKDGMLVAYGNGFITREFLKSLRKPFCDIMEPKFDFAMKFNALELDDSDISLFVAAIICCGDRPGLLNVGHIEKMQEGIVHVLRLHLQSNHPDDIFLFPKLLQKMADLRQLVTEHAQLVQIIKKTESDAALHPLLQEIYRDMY
Outline: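 Chemiluminescence from complemented enzyme reported PPARalpha activation in cells after 6 hr of compound treatment at 37 C. The detection reagent was incubated for 60 min at room temperature, and compounds were scored as agonists.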

[7] = target: Nuclear receptor ROR-gamma (Homo sapiens) (UniProt P51449); test: qHTS assay for small molecule antagonists of the retinoid-related orphan receptor gamma (ROR-gamma) signaling pathway (AID 651802);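 note: luciferase reporter luminescence driven by ROR response element; series mostly up to about 92 µM; % is set by controls: 0 for no effect and ±100 for the full control effect; nearly all actives have a fitted effect of over 60% in size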
Chain of Nuclear receptor ROR-gamma (Homo sapiens) (P51449 whole entry, looked up): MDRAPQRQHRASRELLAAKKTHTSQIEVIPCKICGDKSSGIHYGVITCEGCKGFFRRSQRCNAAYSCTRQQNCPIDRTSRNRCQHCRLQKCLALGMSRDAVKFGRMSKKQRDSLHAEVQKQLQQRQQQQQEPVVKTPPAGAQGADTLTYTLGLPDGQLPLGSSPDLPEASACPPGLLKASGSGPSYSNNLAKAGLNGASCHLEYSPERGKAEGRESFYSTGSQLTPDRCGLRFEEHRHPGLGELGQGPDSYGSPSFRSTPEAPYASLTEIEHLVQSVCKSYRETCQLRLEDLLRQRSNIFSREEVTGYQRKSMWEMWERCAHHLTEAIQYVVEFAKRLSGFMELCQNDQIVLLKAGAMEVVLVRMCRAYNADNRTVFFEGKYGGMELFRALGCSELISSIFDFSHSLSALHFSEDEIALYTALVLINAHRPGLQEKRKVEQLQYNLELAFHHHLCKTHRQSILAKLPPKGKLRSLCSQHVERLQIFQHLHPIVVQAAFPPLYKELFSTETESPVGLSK
Outline: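 CHO, TET-inducible ROR + RORE-LUC reporter, 1536-well qHTS. Compound pinned, doxycycline added, 16hr 37C/5% CO2. ONE-Glo, 30 min RT, luminescence; signal drop scored as antagonism.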

[8] = qHTS assay for small molecule agonists of the antioxidant response element (ARE) signaling pathway measured by Nrf2-dependant transcriptional activity (AID 720636; active = well fitted curve in the direction sought with a large enough effect in the repeat runs; an effect the other way counts as inactive or inconclusive;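 note: HepG2 cells with an ARE-driven luciferase reporter; % of control where 0% means no effect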)
Outline: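 Attachment 6 hr at 37 C, then compound versus DMSO vehicle for 16 hr in ARE-luc HepG2 cells (1% dialyzed FBS); luminescence recorded 30 min after ONE-Glo addition at room temperature.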

[9] = qHTS assay for small molecule antagonists of the retinoid-related orphan receptor gamma (ROR-gamma) signaling pathway - cell viability counter screen (AID 720652; active = well fitted curve in the direction sought with a large enough effect in the repeat runs; an effect the other way counts as inactive or inconclusive;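 note: series mostly up to about 92 µM; compound exposure lasted 16 hr before ATP read; % is set by controls: 0 for no effect and ±100 for the full control effect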)
Outline: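 Luminescence from CellTiter-Glo after 30 min at room temperature reported cellular ATP as the cytotoxicity measure. Cells were the CHO reporter line with doxycycline-induced ROR-gamma expression, exposed to compound for 16 hr at 37 C.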

[10] = qHTS assay for small molecule agonists of the antioxidant response element (ARE) signaling pathway measured by Nrf2-dependant transcriptional activity - cell viability counter screen (AID 720653; active = well fitted curve in the direction sought with a large enough effect in the repeat runs; an effect the other way counts as inactive or inconclusive; note: % is set by controls: 0 for no effect and ±100 for the full control effect); details: ARE-bla HepG2 viability, CellTiter-Glo ATP luminescence, 16 h; active compounds read low
Outline: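 Cytotoxicity counter screen: intracellular ATP quantified by CellTiter-Glo luminescence in the same ARE-bla HepG2 plates, after 16 h compound exposure and a 2 h beta-lactamase substrate step.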

[11] = qHTS assay for cell viability of HEK293 cells (AID 743288); details: ATP luminescence (CellTiter-Glo), 18 h, active compounds read low; note: % is set by controls: 0 for no effect and ±100 for the full control effect; nearly all actives have a fitted effect of over 50% in size
Outline: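 Luminescent ATP quantitation served as the viability read-out. Cells (parental HEK293, 2,000/well) received compounds after at least 5 h at 37 C and were exposed for 18 h before a 30 min room-temperature reagent step.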

[12] = qHTS assay for cell viability of the p53RE-bla HCT-116 cell line (AID 743292); note: % is set by controls: 0 for no effect and ±100 for the full control effect; nearly all actives have a fitted effect of over 55% in size
Outline: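 Compound-exposed HCT-116 (p53RE-bla) cells, 4,000 per well, were kept 16 h at 37 C following a 5 h preincubation. Cell number was estimated from total ATP by CellTiter-Glo luminescence read after 30 min at room temperature.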

[13] = target: Nuclear receptor subfamily 1 group I member 2 (Rattus norvegicus) (UniProt Q9R1A7); test: qHTS assay for small molecule activators of the rat pregnane X receptor (rPXR) signaling pathway (AID 651751; call rule not given here; note: 0% is about no effect); details: rPXR reporter cells, luciferase (One-Glo), 24 h
Chain of Nuclear receptor subfamily 1 group I member 2 (Rattus norvegicus) (Q9R1A7 whole entry, looked up): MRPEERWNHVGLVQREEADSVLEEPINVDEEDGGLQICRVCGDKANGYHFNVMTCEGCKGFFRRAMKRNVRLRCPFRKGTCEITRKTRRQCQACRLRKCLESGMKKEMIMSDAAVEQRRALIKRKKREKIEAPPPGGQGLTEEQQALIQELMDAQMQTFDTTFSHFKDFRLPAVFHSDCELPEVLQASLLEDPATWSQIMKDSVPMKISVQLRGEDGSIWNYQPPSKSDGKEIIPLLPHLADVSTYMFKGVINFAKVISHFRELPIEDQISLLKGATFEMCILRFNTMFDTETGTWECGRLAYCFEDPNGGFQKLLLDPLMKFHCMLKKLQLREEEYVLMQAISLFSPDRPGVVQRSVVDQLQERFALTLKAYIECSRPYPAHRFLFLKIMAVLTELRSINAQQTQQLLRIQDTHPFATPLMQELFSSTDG

[14] = qHTS assay for small molecule activators of the human pregnane X receptor (PXR) signaling pathway (AID 720659; call rule not given here; note: 0% is about no effect)

CC(C)N(C)C
inactive: Potency [1] | Potency [2] | Potency [3] | Potency [4] | activation [5] -0.41% | max response [6] -5.48% | Potency [7] | outcome [8] | Potency [9] | max response [10] 2.26% | max response [11] 6.47% | Potency [12] | max response [13] -2.95% | outcome [14]

CC(C)=C1CCC(C)CC1=O (stereo not drawn)
inactive: Potency [1] | Potency [2] | Potency [3] | Potency [4] | activation [5] -0.665% | max response [6] -4.55% | Potency [7] | outcome [8] | Potency [9] | max response [10] 3.25% | max response [11] 10.3% | Potency [12] | max response [13] -2.32% | outcome [14]

Nc1cc(S(=O)(=O)O)ccc1O
inactive: Potency [1] | Potency [2] | Potency [3] | Potency [4] | activation [5] -0.613% | max response [6] -7.35% | Potency [7] | outcome [8] | Potency [9] | max response [10] 3.72% | max response [11] -1.98% | Potency [12] | max response [13] 3.88% | outcome [14]

c1ccc(Oc2ccccc2)cc1
inactive: Potency [1] | Potency [2] | Potency [3] | Potency [4] | activation [5] -0.267% and -0.51% | max response [6] -7.64% and 0.0496% | Potency [7] | outcome [8] | Potency [9] | max response [10] 5.45% and -9.72% | max response [11] -1.32% and 1.9% | Potency [12] | max response [13] -0.536% and 5.2% | outcome [14]

Cc1ccc(C)c(N)c1
inactive: Potency [1] | Potency [2] | Potency [3] | Potency [4] | activation [5] -0.892% | max response [6] 7.66% | Potency [7] | outcome [8] | Potency [9] | max response [10] 0.0142% | max response [11] -4.96% | Potency [12] | max response [13] -4.19% | outcome [14]

CC(C)C=O
inactive: Potency [1] | Potency [2] | Potency [3] | Potency [4] | activation [5] 0.299% | max response [6] -0.412% | Potency [7] | outcome [8] | Potency [9] | max response [10] -2.28% | max response [11] -10.3% | Potency [12] | max response [13] 1.58% | outcome [14]

Cc1ccc(C(C)(C)C)cc1
inactive: Potency [1] | Potency [2] | Potency [3] | Potency [4] | activation [5] -0.334% | max response [6] 3.18% | Potency [7] | outcome [8] | Potency [9] | max response [10] -0.19% | max response [11] 1.5% | Potency [12] | max response [13] -0.498% | outcome [14]

CC(C)Cc1nccs1
inactive: Potency [1] | Potency [2] | Potency [3] | Potency [4] | activation [5] 1% | max response [6] -1.04% | Potency [7] | outcome [8] | Potency [9] | max response [10] 25.9% | max response [11] -11.2% | Potency [12] | max response [13] 7.57% | outcome [14]

COCCOC(=O)c1ccccc1C(=O)OCCOC
inactive: Potency [1] | Potency [2] | Potency [3] | Potency [4] | activation [5] -0.057% | max response [6] 2.89% | Potency [7] | outcome [8] | Potency [9] | max response [10] 9.02% | max response [11] -2.4% | Potency [12] | max response [13] -0.386%

NC(=O)CCCCC(N)=O
inactive: Potency [1] | Potency [2] | Potency [3] | Potency [4] | activation [5] -0.919% | max response [6] -1.94% | Potency [7] | outcome [8] | Potency [9] | max response [10] -6.44% | max response [11] 10.2% | Potency [12] | max response [13] 1.18% | outcome [14]

CC(C)=CCl
inactive: Potency [1] | Potency [2] | Potency [3] | Potency [4] | activation [5] 2.36% | max response [6] 0.634% | Potency [7] | outcome [8] | Potency [9] | max response [10] 14.9% | max response [11] -6.69% | Potency [12] | max response [13] 3.22% | outcome [14]

O=C(O)c1ccc(C(=O)O)cc1
inactive: Potency [1] | Potency [2] | Potency [3] | Potency [4] | activation [5] -0.394% and -1.3% | max response [6] -2.31% and 0.244% | Potency [7] | outcome [8] | max response [10] -2.71% and -15.5% | max response [11] 8.37% and 1.4% | Potency [12] | max response [13] -1.05% and -0.301% | outcome [14]

CC(C)=CCC/C(C)=C/C=O
inactive: Potency [1] | Potency [2] | Potency [3] | Potency [4] | activation [5] 1.06% and -1.3% | max response [6] -4.87% and -0.301% | Potency [7] | outcome [8] | Potency [9] | max response [10] -2.99% and -11.3% | max response [11] -7.6% and -9.91% | Potency [12] | max response [13] -5.36% and -0.0145% | outcome [14]

Cc1ccc2ccccc2c1[N+](=O)[O-]
inactive: Potency [1] | Potency [2] | Potency [3] | Potency [4] | activation [5] 1.24% | max response [6] 5.72% | Potency [7] | outcome [8] | max response [10] 14.1% | max response [11] 1.17% | Potency [12] | max response [13] -2.23% | outcome [14]

CCOc1ccccc1N
inactive: Potency [1] | Potency [2] | Potency [3] | Potency [4] | activation [5] -0.265% | max response [6] -0.0098% | Potency [7] | outcome [8] | Potency [9] | Potency [12] | max response [13] 2.86% | outcome [14]

CCCCC(CC)CO (stereo not drawn)
inactive: Potency [1] | Potency [2] | Potency [3] | Potency [4] | activation [5] -0.248% | max response [6] -2.86% | Potency [7] | outcome [8] | Potency [9] | max response [11] -2.63% | Potency [12] | max response [13] -2.06% | outcome [14]
